Laboratory results: the supplement of paper PMC8975748
Where a name gives a salt, the structure may show the parent alone.

tested on: Saccharomyces cerevisiae BY4741 SeMeCo community; assay: z-score of subpopulation abundance vs DMSO median, subpopulation auxotrophic for L; higher = larger share of this subpopulation than in DMSO controls; conditions: 10 µM; 24 h; SM minimal medium; subpopulation (auxotrophy): L
Summary of the method: (§1)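 Cells of a Saccharomyces cerevisiae BY4741 community, carrying four plasmids that each restored one auxotrophy and encoded a distinct fluorescent protein, were pre-grown overnight to OD600 1.0 and diluted to 0.3. A 70 µl volume was added to 384-well plates acoustically predosed with library drugs (10 µM final) and grown 24 h in minimal SM medium. After paraformaldehyde fixation, automated confocal microscopy was used, with single-auxotroph fluorescent strains for thresholds and autofluorescence correction. The abundance of each subpopulation was scored as a z-score against the vehicle-well median.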

Going from C#CCN[C@@H]1CCc2ccccc21 [Rasagiline Mesylate] to Cc1cccc(C)c1NC(=O)C1CCCCN1C (stereo not drawn) [Mepivacaine], the “z-score of subpopulation abundance” value falls from 1.22 to -0.3.

Compared with CC1(C)S[C@@H]2[C@H](NC(=O)COc3ccccc3)C(=O)N2[C@H]1C(=O)O [Penicillin V potassium salt], CC1(C)[C@H](C(=O)O)N2C(=O)C[C@H]2S1(=O)=O [Sulbactam sodium] is higher in “z-score of subpopulation abundance” value: -1.58 for the first, -0.23 for the second.

Compared with CC[C@H]1OC(=O)C[C@@H](O)[C@H](C)[C@@H](O[C@@H]2O[C@H](C)[C@@H](O[C@H]3C[C@@](C)(O)[C@@H](O)[C@H](C)O3)[C@H](N(C)C)[C@H]2O)[C@@H](CC=O)C[C@@H](C)C(=O)/C=C/C(C)=C/[C@@H]1CO[C@@H]1O[C@H](C)[C@@H](O)[C@@H](OC)[C@H]1OC [Tylosin], CCC(=O)Oc1ccc2c(c1)CCC1C2CCC2(C)C(OC(=O)CC)CCC12 (stereo not drawn) [Estradiol dipropionate(17-Beta-Estradiol-3,17-Dipropionate)] is lower in “z-score of subpopulation abundance” value: 1.29 for the first, -1.37 for the second.

Going from C[N+]1(C)[C@@H]2C[C@@H](OC(=O)C(O)(c3cccs3)c3cccs3)C[C@H]1[C@@H]1O[C@@H]12 [Tiotropium Bromide hydrate] to C[C@H](NCc1ccc(OCc2cccc(F)c2)cc1)C(N)=O [Safinamide Mesylate], the “z-score of subpopulation abundance” value rises from -0.76 to 0.79.

Going from CCN(CC)CCOCCOC(=O)C1(c2ccccc2)CCCC1 [Pentoxyverine Citrate] to OC(CCN1CCCCC1)(c1ccccc1)C1CCCCC1 (stereo not drawn) [Trihexyphenidyl hydrochloride], the “z-score of subpopulation abundance” value rises from -0.03 to 0.5.

First: CC1=C(CC(=O)O)c2cc(F)ccc2/C1=C\c1ccc([S+](C)[O-])cc1 (stereo not drawn) [Sulindac]
Second: O=C(O)C[C@H](O)C[C@H](O)/C=C/c1c(C2CC2)nc2ccccc2c1-c1ccc(F)cc1 [Pitavastatin Calcium]
The “z-score of subpopulation abundance” value of the first is higher: 1.59 for the first, 0.86 for the second.

Going from C#C[C@]1(O)CC[C@H]2[C@@H]3CCC4=CCCC[C@@H]4[C@H]3CC[C@@]21C [Lynestrenol] to C#C[C@]1(O)CC[C@H]2[C@@H]3CCC4=CCCC[C@@H]4[C@H]3C(=C)C[C@@]21CC [Desogestrel], the “z-score of subpopulation abundance” value rises from -0.78 to -0.12.

First: CN(C)CCCN1c2ccccc2Sc2ccc(Cl)cc21 [Chlorpromazine HCl]
Second: CN(C/C=C/C#CC(C)(C)C)Cc1cccc2ccccc12 [Terbinafine HCl]
The “z-score of subpopulation abundance” value of the first is higher: -0.35 for the first, -0.84 for the second.

First: N[C@@H](CCC(=O)O)C(=O)O [(S)-Glutamic acid]
Second: COC(=O)C1=C(C)NC(C)=C(C(=O)OCCN2CCN(C(c3ccccc3)c3ccccc3)CC2)C1c1cccc([N+](=O)[O-])c1 (stereo not drawn) [Manidipine 2HCl]
The “z-score of subpopulation abundance” value of the first is higher: 0.52 for the first, 0.47 for the second.

Compared with CCCCCCCCCCCCCCCC[N+](C)(C)C [Cetrimonium Bromide (CTAB)], O=C1CCc2ccc(OCCCCN3CCN(c4cccc(Cl)c4Cl)CC3)cc2N1 [Aripiprazole] is higher in “z-score of subpopulation abundance” value: -1.79 for the first, 1.13 for the second.

Going from N#CC(c1ccc(Cl)cc1)c1c(Cl)cc(-n2ncc(=O)[nH]c2=O)cc1Cl (stereo not drawn) [Diclazuril] to COCCCN1CCC(NC(=O)c2cc(Cl)c(N)c3c2OCC3)CC1 [Prucalopride], the “z-score of subpopulation abundance” value falls from -0.07 to -0.58.

tested on: Saccharomyces cerevisiae BY4741 SeMeCo community; assay: z-score of subpopulation abundance vs DMSO median, subpopulation auxotrophic for U; higher = larger share of this subpopulation than in DMSO controls; conditions: 10 µM; 24 h; SM minimal medium; subpopulation (auxotrophy): U
Summary of the method: as §1

First: C#CCN[C@@H]1CCc2ccccc21 [Rasagiline Mesylate]
Second: Cc1cccc(C)c1NC(=O)C1CCCCN1C (stereo not drawn) [Mepivacaine]
The “z-score of subpopulation abundance” value of the first is lower: -0.4 for the first, 0.11 for the second.

First: COc1cc2c(cc1OC)[C@@H]1Cc3ccc(OC)c(OC)c3CN1CC2 [Rotundine]
Second: O=C1CCc2ccc(OCCCCN3CCN(c4cccc(Cl)c4Cl)CC3)cc2N1 [Aripiprazole]
The “z-score of subpopulation abundance” value of the first is higher: 0.7 for the first, 0.55 for the second.

Compared with C[C@H](NCc1ccc(OCc2cccc(F)c2)cc1)C(N)=O [Safinamide], CC1=C(CC(=O)O)c2cc(F)ccc2/C1=C\c1ccc([S+](C)[O-])cc1 (stereo not drawn) [Sulindac] is lower in “z-score of subpopulation abundance” value: 1.46 for the first, -1.92 for the second.

Compared with CC1(C)S[C@@H]2[C@H](NC(=O)COc3ccccc3)C(=O)N2[C@H]1C(=O)O [Penicillin V potassium salt], CCC(=O)Oc1ccc2c(c1)CCC1C2CCC2(C)C(OC(=O)CC)CCC12 (stereo not drawn) [Estradiol dipropionate(17-Beta-Estradiol-3,17-Dipropionate)] is lower in “z-score of subpopulation abundance” value: 0.95 for the first, 0.61 for the second.

First: CC[C@H]1OC(=O)C[C@@H](O)[C@H](C)[C@@H](O[C@@H]2O[C@H](C)[C@@H](O[C@H]3C[C@@](C)(O)[C@@H](O)[C@H](C)O3)[C@H](N(C)C)[C@H]2O)[C@@H](CC=O)C[C@@H](C)C(=O)/C=C/C(C)=C/[C@@H]1CO[C@@H]1O[C@H](C)[C@@H](O)[C@@H](OC)[C@H]1OC [Tylosin]
Second: NC[C@@H]1O[C@H](O[C@H]2[C@@H](O)[C@H](O[C@@H]3[C@@H](O)[C@H](N)C[C@H](N)[C@H]3O[C@H]3O[C@H](CN)[C@@H](O)[C@H](O)[C@H]3N)O[C@@H]2CO)[C@H](N)[C@@H](O)[C@@H]1O [Neomycin sulfate]
The “z-score of subpopulation abundance” value of the first is higher: 0.25 for the first, 0.07 for the second.

Compared with C[N+]1(C)[C@@H]2C[C@@H](OC(=O)C(O)(c3cccs3)c3cccs3)C[C@H]1[C@@H]1O[C@@H]12 [Tiotropium Bromide hydrate], C[C@H](NCc1ccc(OCc2cccc(F)c2)cc1)C(N)=O [Safinamide Mesylate] is lower in “z-score of subpopulation abundance” value: 0.36 for the first, -0.34 for the second.

Compared with CCC(=O)NS(=O)(=O)c1ccc(-c2c(-c3ccccc3)noc2C)cc1 [Parecoxib Sodium], O=C(O)C[C@H](O)C[C@H](O)/C=C/c1c(C2CC2)nc2ccccc2c1-c1ccc(F)cc1 [Pitavastatin Calcium] is lower in “z-score of subpopulation abundance” value: 0.97 for the first, 0.68 for the second.

Going from CCN(CC)CCOCCOC(=O)C1(c2ccccc2)CCCC1 [Pentoxyverine Citrate] to CCC(C)(Oc1ccc(C2(c3ccc(OC(C)(CC)C(=O)O)cc3)CCCCC2)cc1)C(=O)O (stereo not drawn) [Clinofibrate], the “z-score of subpopulation abundance” value rises from 0.17 to 0.34.

First: C#C[C@]1(O)CC[C@H]2[C@@H]3CCC4=CCCC[C@@H]4[C@H]3CC[C@@]21C [Lynestrenol]
Second: C#C[C@]1(O)CC[C@H]2[C@@H]3CCC4=CCCC[C@@H]4[C@H]3C(=C)C[C@@]21CC [Desogestrel]
The “z-score of subpopulation abundance” value of the first is higher: 1.07 for the first, -0.38 for the second.

Compared with CN(C)CCCN1c2ccccc2Sc2ccc(Cl)cc21 [Chlorpromazine HCl], CN(C)CCN1C(=O)c2cccc3cc(N)cc(c23)C1=O [Amonafide] is lower in “z-score of subpopulation abundance” value: 0.63 for the first, -1.14 for the second.

Compared with NC(=O)N1c2ccccc2C=Cc2ccccc21 [Carbamazepine], c1ccc(-c2ccc(C(c3ccccc3)n3ccnc3)cc2)cc1 (stereo not drawn) [Bifonazole] is lower in “z-score of subpopulation abundance” value: 0.01 for the first, -0.36 for the second.

Going from CC(=O)OCC(CCn1cnc2cnc(N)nc21)COC(C)=O [Famciclovir] to C#CCC(Cc1cnc2nc(N)nc(N)c2n1)c1ccc(C(=O)N[C@@H](CCC(=O)O)C(=O)O)cc1 (stereo partly drawn) [Pralatrexate], the “z-score of subpopulation abundance” value falls from -0.77 to -4.47.

Compared with C[C@@H]1CC(=O)NN=C1c1ccc(NN=C(C#N)C#N)cc1 [Levosimendan], N#CC(c1ccc(Cl)cc1)c1c(Cl)cc(-n2ncc(=O)[nH]c2=O)cc1Cl (stereo not drawn) [Diclazuril] is lower in “z-score of subpopulation abundance” value: 0.92 for the first, -1.07 for the second.

Compared with N[C@@H](CCC(=O)O)C(=O)O [(S)-Glutamic acid], CO/N=C(\C(=O)N[C@@H]1C(=O)N2C(C(=O)O)=C(Cn3ccc(=N)n3CCO)CS[C@H]12)c1csc(N)n1 [Cefoselis Sulfate] is lower in “z-score of subpopulation abundance” value: 0.05 for the first, 0.03 for the second.

First: c1cnc2cc3c(cc2n1)[C@@H]1CNC[C@H]3C1 [Varenicline Tartrate]
Second: OC(CCN1CCCCC1)(c1ccccc1)C1CCCCC1 (stereo not drawn) [Trihexyphenidyl hydrochloride]
The “z-score of subpopulation abundance” value of the first is lower: -0.22 for the first, 0.45 for the second.

Compared with CCCCCCCCCCCCCCCC[N+](C)(C)C [Cetrimonium Bromide (CTAB)], CN(C/C=C/C#CC(C)(C)C)Cc1cccc2ccccc12 [Terbinafine HCl] is higher in “z-score of subpopulation abundance” value: -1.73 for the first, 1.03 for the second.

First: C=CC[N+]1([C@H]2C[C@H]3[C@@H]4CC[C@H]5C[C@H](O)[C@@H](N6CCOCC6)C[C@]5(C)[C@H]4CC[C@]3(C)[C@H]2OC(C)=O)CCCC1 [Rocuronium Bromide]
Second: COCCCN1CCC(NC(=O)c2cc(Cl)c(N)c3c2OCC3)CC1 [Prucalopride]
The “z-score of subpopulation abundance” value of the first is lower: -0.5 for the first, 0.73 for the second.

Compared with CC/C(=C(\c1ccccc1)c1ccc(OCCN(C)C)cc1)c1ccccc1 [Tamoxifen], COC(=O)C1=C(C)NC(C)=C(C(=O)OCCN2CCN(C(c3ccccc3)c3ccccc3)CC2)C1c1cccc([N+](=O)[O-])c1 (stereo not drawn) [Manidipine 2HCl] is lower in “z-score of subpopulation abundance” value: -0.18 for the first, -1.31 for the second.
